We go through one molecule from the supplement of paper PMC6411743.

± gives the standard deviation of the averaged measurements. The full data set covers some 5,400 targets. This sample favours those with the largest changes.

In the test the target is T1, UniProt Q9NPI1|Q9NPI1-2.
T1 sequence (whole entry): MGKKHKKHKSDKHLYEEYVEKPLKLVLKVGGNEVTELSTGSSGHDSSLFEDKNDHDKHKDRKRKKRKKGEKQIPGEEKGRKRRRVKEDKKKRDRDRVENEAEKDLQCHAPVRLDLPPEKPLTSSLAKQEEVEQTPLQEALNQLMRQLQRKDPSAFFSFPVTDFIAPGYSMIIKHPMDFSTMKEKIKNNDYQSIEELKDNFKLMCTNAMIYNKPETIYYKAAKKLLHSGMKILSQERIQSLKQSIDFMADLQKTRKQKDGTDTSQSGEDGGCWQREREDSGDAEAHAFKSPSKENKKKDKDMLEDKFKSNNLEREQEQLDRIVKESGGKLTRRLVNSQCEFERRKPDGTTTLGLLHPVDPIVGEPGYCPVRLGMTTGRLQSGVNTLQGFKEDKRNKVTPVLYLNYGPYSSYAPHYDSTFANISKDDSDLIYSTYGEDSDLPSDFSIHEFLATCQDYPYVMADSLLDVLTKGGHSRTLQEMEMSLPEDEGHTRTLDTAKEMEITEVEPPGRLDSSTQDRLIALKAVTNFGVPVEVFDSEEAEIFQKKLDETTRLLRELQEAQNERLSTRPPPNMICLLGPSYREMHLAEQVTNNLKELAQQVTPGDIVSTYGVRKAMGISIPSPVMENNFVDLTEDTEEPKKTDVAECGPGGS
Put plainly: NP40-soluble protein abundance relative to vehicle (solubility fold change) (ratio); higher = more soluble protein in presence of GTP. On the procedure: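 Solubility proteome profiling in Jurkat crude lysate. Lysate was treated with Mg-GTP (0.1-10 mM) for 10 min at room temperature and 3 min at 37 °C, then solubilised with 0.8% NP40 and benzonase, followed by ultracentrifugation. Proteins were quantified by TMT10 LC-MS/MS; the value is the NP40-soluble abundance relative to the NP40-processed vehicle, from 3 independent experiments.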

Regarding `Nc1nc2c(ncn2[C@@H]2O[C@H](COP(=O)(O)OP(=O)(O)OP(=O)(O)O)[C@@H](O)[C@H]2O)c(=O)[nH]1` [guanosine triphosphate], the NP40-soluble protein abundance (concentration: 0.1mM) came to 1.09 ± 0.029; the NP40-soluble protein abundance (concentration: 0.5mM) came out at 1.11 ± 0.036; the NP40-soluble protein abundance (concentration: 1mM) was found to be 1.22 ± 0.041; the NP40-soluble protein abundance (concentration: 2mM) was determined as 1.36 ± 0.098; the NP40-soluble protein abundance (concentration: 4mM) amounted to 1.4 ± 0.18; the NP40-soluble protein abundance (concentration: 6mM) was found to be 1.47 ± 0.2. The NP40-soluble protein abundance was found to be 1.58 ± 0.32 (concentration: 8mM) and 1.56 ± 0.28 (concentration: 10mM).
